# Measurements taken from PubChem BioAssay AID1159580 (chemical genetic matrix, 2015).
# Screen size: about 5,500 compounds; about 2,000 (36%) were called active. Roughly 18% stayed inconclusive and do not appear here. The list shows a part of the results. Values without a mark were called inactive. Cut-off read from the data, not from the text of the source: active = normalized growth mostly below about 0.91 (no sharp cut-off); inconclusive = no clear call, values can overlap the other calls; inactive = mostly above about 0.92.
# Experiment: chemical genetic growth profiling, strain panel (AID 1159580);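 note: tested at 20 µM; growth read once vehicle control cultures reached saturation at 30 °C; 1 = growth at the plate median or of vehicle wells; lower values mean less growth of the strain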
# Conditions: growth OD
# [1] = S. cerevisiae deletion strains, locus YAL013W, strain DEP1, stronger effect = lower value
# [2] = S. cerevisiae deletion strains, locus YBR229C, strain ROT2, stronger effect = lower value
# [3] = S. cerevisiae deletion strains, locus YDL101C, strain DUN1, stronger effect = lower value
# [4] = S. cerevisiae deletion strains, locus YDR150W, strain NUM1, stronger effect = lower value
# [5] = S. cerevisiae deletion strains, locus YEL061C, strain CIN8, stronger effect = lower value
# [6] = S. cerevisiae deletion strains, locus YGR078C, strain PAC10, stronger effect = lower value
# [7] = S. cerevisiae deletion strains, locus YHR030C, strain SLT2, stronger effect = lower value
# [8] = S. cerevisiae deletion strains, locus YHR087W, strain rtc3, stronger effect = lower value
# [9] = S. cerevisiae deletion strains, locus YJR043C, strain POL32, stronger effect = lower value
# [10] = S. cerevisiae deletion strains, locus YJR075W, strain HOC1, stronger effect = lower value
# [11] = S. cerevisiae deletion strains, locus YLR039C, strain RIC1, stronger effect = lower value
# [12] = S. cerevisiae deletion strains, locus YLR058C, strain SHM2 (second series), stronger effect = lower value
# [13] = S. cerevisiae deletion strains, locus YLR085C, strain ARP6, stronger effect = lower value
# [14] = S. cerevisiae deletion strains, locus YLR262C, strain YPT6, stronger effect = lower value
# [15] = S. cerevisiae deletion strains, locus YML094W, strain GIM5, stronger effect = lower value
# [16] = S. cerevisiae deletion strains, locus YMR219W, strain ESC1, stronger effect = lower value
# [17] = S. cerevisiae deletion strains, locus YMR263W, strain SAP30, stronger effect = lower value
# [18] = S. cerevisiae deletion strains, locus YNL153C, strain GIM3, stronger effect = lower value
# [19] = S. cerevisiae deletion strains, locus YNL298W, strain CLA4 (second series), stronger effect = lower value
# [20] = S. cerevisiae deletion strains, locus YNL322C, strain KRE1, stronger effect = lower value
# [21] = S. cerevisiae deletion strains, locus YNR030W, strain Alg12, stronger effect = lower value
# [22] = S. cerevisiae deletion strains, locus YPL055C, strain LGE1, stronger effect = lower value
# [23] = S. cerevisiae deletion strains, locus YPL241C, strain CIN2, stronger effect = lower value
# [24] = S. cerevisiae deletion strains, locus YPR135W, strain CTF4, stronger effect = lower value
structure (smiles),measurement,setting,value
CCOC(=O)c1c(SC)[nH]c2c(C(F)(F)F)cccc2c1=O,normalized growth,[1],0.996
same,normalized growth,[2],0.991
same,normalized growth,[3],0.99
same,normalized growth,"S. cerevisiae deletion strains, locus YDL134C, strain PPH21, stronger effect = lower value",0.959
same,normalized growth,[4],0.939
same,normalized growth,[5],1.02
same,normalized growth,[6],0.998
same,normalized growth,"S. cerevisiae deletion strains, locus YGR229C, strain SMI1, stronger effect = lower value",0.989
same,normalized growth,[7],0.975
same,normalized growth,[8],0.975
same,normalized growth,[9],0.982
same,normalized growth,[10],0.992
same,normalized growth,"S. cerevisiae deletion strains, locus YKL190W, strain CNB1, stronger effect = lower value",1
same,normalized growth,[11],0.917
same,normalized growth,[12],1
same,normalized growth,[13],0.977
same,normalized growth,[14],0.997
same,normalized growth,[15],0.986
same,normalized growth,[16],1
same,normalized growth,[17],1.03
same,normalized growth,[18],0.986
same,normalized growth,[19],1.01
same,normalized growth,[20],1
same,normalized growth,[21],0.977
same,normalized growth,[22],0.936
same,normalized growth,[23],0.982
same,normalized growth,[24],0.927
COC(=O)c1cn(Cc2ccc(C(F)(F)F)cc2)cc(F)c1=O,normalized growth,[1],1.02
same,normalized growth,[2],0.996
same,normalized growth,[3],0.996
same,normalized growth,[4],0.923
same,normalized growth,[5],0.998
same,normalized growth,[6],1
same,normalized growth,[7],1.08
same,normalized growth,[8],1
same,normalized growth,"S. cerevisiae deletion strains, locus YJL187C, strain SWE1, stronger effect = lower value",1.04
same,normalized growth,[9],0.99
same,normalized growth,[10],1
same,normalized growth,[11],1.02
same,normalized growth,[12],0.996
same,normalized growth,[13],1.09
same,normalized growth,[14],1.04
same,normalized growth,[15],1.03
same,normalized growth,[16],1
same,normalized growth,[17],0.931
same,normalized growth,"S. cerevisiae deletion strains, locus YNL128W, strain TEP1, stronger effect = lower value",1.01
same,normalized growth,[18],0.988
same,normalized growth,[19],1.02
same,normalized growth,[20],1.01
same,normalized growth,[21],1.02
same,normalized growth,"S. cerevisiae deletion strains, locus YOL006C, strain TOP1, stronger effect = lower value",1.04
same,normalized growth,[22],0.921
same,normalized growth,[23],1.01
same,normalized growth,[24],1.05
same,normalized growth,"S. cerevisiae strains, strain wild type, stronger effect = lower value",1.02
Cc1ccc(C(=O)O/N=C(/N)CSc2ncccc2C(F)(F)F)cc1,normalized growth,"S. cerevisiae deletion strains, locus YAR019C, strain CDC15, stronger effect = lower value",1
same,normalized growth,"S. cerevisiae deletion strains, locus YBL105C, strain PKC1, stronger effect = lower value",1.01
same,normalized growth,"S. cerevisiae deletion strains, locus YBR135W, strain CKS1, stronger effect = lower value",1
same,normalized growth,"S. cerevisiae deletion strains, locus YBR136W, strain MEC1, stronger effect = lower value",1.01
same,normalized growth,"S. cerevisiae deletion strains, locus YBR160W, strain CDC28, stronger effect = lower value",1
same,normalized growth,"S. cerevisiae deletion strains, locus YDL017W, strain CDC7, stronger effect = lower value",1.01
same,normalized growth,"S. cerevisiae deletion strains, locus YDL028C, strain MPS1, stronger effect = lower value",0.989
same,normalized growth,[3],1
same,normalized growth,"S. cerevisiae deletion strains, locus YDL108W, strain KIN28, stronger effect = lower value",1
same,normalized growth,"S. cerevisiae deletion strains, locus YDL132W, strain cdc53, stronger effect = lower value",1.01
same,normalized growth,"S. cerevisiae deletion strains, locus YDL214C, strain PRR2, stronger effect = lower value",0.991
same,normalized growth,"S. cerevisiae deletion strains, locus YDR052C, strain DBF4, stronger effect = lower value",1.01
same,normalized growth,"S. cerevisiae deletion strains, locus YDR054C, strain cdc34, stronger effect = lower value",1.01
same,normalized growth,"S. cerevisiae deletion strains, locus YDR226W, strain ADK1, stronger effect = lower value",1.02
same,normalized growth,"S. cerevisiae deletion strains, locus YDR477W, strain SNF1, stronger effect = lower value",0.994
same,normalized growth,"S. cerevisiae deletion strains, locus YER123W, strain YCK3, stronger effect = lower value",0.995
same,normalized growth,"S. cerevisiae deletion strains, locus YER133W, strain GLC7, stronger effect = lower value",0.976
same,normalized growth,"S. cerevisiae deletion strains, locus YFL009W, strain cdc4, stronger effect = lower value",0.994
same,normalized growth,"S. cerevisiae deletion strains, locus YFL029C, strain CAK1, stronger effect = lower value",1
same,normalized growth,"S. cerevisiae deletion strains, locus YFR003C, strain YPI1, stronger effect = lower value",1
same,normalized growth,"S. cerevisiae deletion strains, locus YFR019W, strain FAB1, stronger effect = lower value",0.955
same,normalized growth,"S. cerevisiae deletion strains, locus YFR028C, strain CDC14, stronger effect = lower value",1.01
same,normalized growth,"S. cerevisiae deletion strains, locus YGR040W, strain KSS1, stronger effect = lower value",0.998
same,normalized growth,"S. cerevisiae deletion strains, locus YGR052W, strain FMP48, stronger effect = lower value",1.02
same,normalized growth,"S. cerevisiae deletion strains, locus YGR092W, strain DBF2, stronger effect = lower value",1
same,normalized growth,[7],0.982
same,normalized growth,"S. cerevisiae deletion strains, locus YHR079C, strain IRE1, stronger effect = lower value",0.793
same,normalized growth,"S. cerevisiae deletion strains, locus YHR082C, strain KSP1, stronger effect = lower value",1.19
same,normalized growth,"S. cerevisiae deletion strains, locus YHR205W, strain SCH9, stronger effect = lower value",0.988
same,normalized growth,"S. cerevisiae deletion strains, locus YIL147C, strain SLN1, stronger effect = lower value",1.01
same,normalized growth,"S. cerevisiae deletion strains, locus YJL095W, strain BCK1, stronger effect = lower value",0.887
same,normalized growth,"S. cerevisiae deletion strains, locus YJL128C, strain PBS2, stronger effect = lower value",0.988
same,normalized growth,"S. cerevisiae deletion strains, locus YJL157C, strain FAR1, stronger effect = lower value",0.997
same,normalized growth,"S. cerevisiae deletion strains, locus YJR016C, strain ILV3, stronger effect = lower value",1.01
same,normalized growth,"S. cerevisiae deletion strains, locus YJR066W, strain TOR1 (second series), stronger effect = lower value",0.975
same,normalized growth,"S. cerevisiae deletion strains, locus YJR066W, strain TOR1, stronger effect = lower value",1.16
same,normalized growth,"S. cerevisiae deletion strains, locus YKL048C, strain ELM1, stronger effect = lower value",0.991
same,normalized growth,"S. cerevisiae deletion strains, locus YKL067W, strain YNK1, stronger effect = lower value",0.996
same,normalized growth,"S. cerevisiae deletion strains, locus YKL101W, strain HSL1, stronger effect = lower value",1
same,normalized growth,"S. cerevisiae deletion strains, locus YKL193C, strain SDS22, stronger effect = lower value",1.01
same,normalized growth,"S. cerevisiae deletion strains, locus YKL203C, strain TOR2, stronger effect = lower value",1.07
same,normalized growth,"S. cerevisiae deletion strains, locus YLR113W, strain HOG1, stronger effect = lower value",0.828 (active)
same,normalized growth,"S. cerevisiae deletion strains, locus YLR133W, strain CKI1, stronger effect = lower value",1
same,normalized growth,"S. cerevisiae deletion strains, locus YLR403W, strain SFP1, stronger effect = lower value",0.976
same,normalized growth,"S. cerevisiae deletion strains, locus YML070W, strain DAK1, stronger effect = lower value",0.988
same,normalized growth,"S. cerevisiae deletion strains, locus YMR001C, strain CDC5, stronger effect = lower value",1.01
same,normalized growth,"S. cerevisiae deletion strains, locus YMR205C, strain PFK2 (second series), stronger effect = lower value",0.993
same,normalized growth,"S. cerevisiae deletion strains, locus YMR277W, strain FCP1, stronger effect = lower value",1.01
same,normalized growth,"S. cerevisiae deletion strains, locus YNL006W, strain LST8, stronger effect = lower value",1.01
same,normalized growth,"S. cerevisiae deletion strains, locus YNL020C, strain ARK1, stronger effect = lower value",1
same,normalized growth,"S. cerevisiae deletion strains, locus YNL161W, strain CBK1, stronger effect = lower value",1.01
same,normalized growth,"S. cerevisiae deletion strains, locus YNL183C, strain NPR1, stronger effect = lower value",0.951
same,normalized growth,"S. cerevisiae deletion strains, locus YNL207W, strain RIO2, stronger effect = lower value",1.02
same,normalized growth,"S. cerevisiae deletion strains, locus YNL222W, strain SSU72, stronger effect = lower value",1
same,normalized growth,"S. cerevisiae deletion strains, locus YNL307C, strain MCK1 (second series), stronger effect = lower value",1.01
same,normalized growth,"S. cerevisiae deletion strains, locus YOL078W, strain AVO1, stronger effect = lower value",1
same,normalized growth,"S. cerevisiae deletion strains, locus YOL136C, strain PFK27, stronger effect = lower value",0.994
same,normalized growth,"S. cerevisiae deletion strains, locus YOR061W, strain CKA2, stronger effect = lower value",0.982
same,normalized growth,"S. cerevisiae deletion strains, locus YOR119C, strain RIO1, stronger effect = lower value",1.02
same,normalized growth,"S. cerevisiae deletion strains, locus YOR231W, strain MKK1, stronger effect = lower value",0.821
same,normalized growth,"S. cerevisiae deletion strains, locus YOR329C, strain SCD5, stronger effect = lower value",1.01
same,normalized growth,"S. cerevisiae deletion strains, locus YPL031C, strain PHO85, stronger effect = lower value",1
same,normalized growth,"S. cerevisiae deletion strains, locus YPL153C, strain RAD53, stronger effect = lower value",0.984
same,normalized growth,"S. cerevisiae deletion strains, locus YPL204W, strain HRR25, stronger effect = lower value",0.994
same,normalized growth,"S. cerevisiae deletion strains, locus YPL209C, strain IPL1, stronger effect = lower value",1.01
same,normalized growth,"S. cerevisiae deletion strains, locus YPL256C, strain CLN2, stronger effect = lower value",0.884
same,normalized growth,"S. cerevisiae deletion strains, locus YPR025C, strain CCL1, stronger effect = lower value",1
same,normalized growth,"S. cerevisiae deletion strains, locus YPR106W, strain ISR1, stronger effect = lower value",1.01
same,normalized growth,"S. cerevisiae deletion strains, locus YPR111W, strain DBF20, stronger effect = lower value",1
same,normalized growth,"S. cerevisiae deletion strains, strain NNK1, stronger effect = lower value",1.02
same,normalized growth,"S. cerevisiae deletion strains, strain TSCII, stronger effect = lower value",1.01
